# The other results are listed elsewhere or left out. Inconclusive results are not listed. A number with no mark means an inactive call. Activity calls are given as the source filed them. Calls come from the whole dose curve; as a rule, active = well fitted inhibition curve with a large enough effect; inconclusive = small, poorly fitted or top-dose-only effect; inactive = no such curve, though single readings can be large or run the other way.
# Experiment: Counterscreen for RECQ1 Inhibitors: ADP Fluorescence Polarization Displacement Assay; note: nearly all actives have a fitted effect of over 45% in size
# Conditions: series mostly up to 228 µM; activity change, negative = inhibition: at the top concentration
# Text: In order to gain further insight into the mode of action of the RECQ1 screening hits, we have profiled them in a set of miniaturized fluorescence polarization assays designed to report on compounds which competitively displace either co-substrate (ATP or DNA). The appropriate fluorescently-labeled probe was used: BODIPY Texas Red-labeled ADP was expected to be competed off by ATP-competitive inhibitors, while single-TAMRA labeled forked-duplex or short single-stranded DNA molecules served as probes for DNA-competitive compounds.
# Three uL of reaction buffer (25 mM Tris-HCl (pH 8.0), 5 mM NaCl, 2 mM MgCl2, 1mM DTT, 0.01% Tween- 20, and 2.5 ug/ml poly(dI-dC), containing 300 nM RECQ1 and 500 nM BODIPY Texas Red-ADP (Invitrogen) were dispensed into a 1536-well Greiner black assay plate via solenoid-valve based nanoliter dispensers; 500 nM BODIPY Texas Red-ADP without RECQ1 protein served as a fully-displaced control. Compounds (23 nl each in columns 5-48) were transferred via a Kalypsys pintool equipped with a 1536-pin array. The plates were incubated for 15 min at room temperature and were then transferred into a ViewLux high-throughput CCD imager, where the endpoint fluorescence polarization was measured using 525 nm excitation and 598 nm emission protocol.
# % is set by controls: 0 for no effect and ±100 for the full control effect; potency is the fitted concentration of half-maximal effect.
Compound,"activity change, negative = inhibition",Potency
CC(=O)Nc1ccc(Nc2c3ccccc3nc3ccccc23)cc1,34.5% [at 91.9 µM],
CC(C)C1N=C2c3ccccc3N=C(SCC(=O)c3ccc(O)c(O)c3)N2C1=O (configuration not stated),-10.2% [at 91.9 µM],
O=C(NC(Cc1c[nH]c2ccccc12)C(=O)O)/C(=C/c1ccco1)NC(=O)c1ccccc1 (configuration not stated),8.72%,
O=C(O)CCn1c(SCc2cc(=O)n3ccccc3n2)nc2ccsc2c1=O,0.643%,
O=C(NCc1ccccc1)C1=C[C@@H](C2CCCCC2)C[C@@H](OCc2ccc(CO)cc2)O1,-3.38% [at 91.9 µM],
O=C(OCC1O[C@@H](OC(=O)c2cc(O)c(O)c(O)c2)[C@@H](OC(=O)c2cc(O)c(O)c(O)c2)[C@@H](OC(=O)c2cc(O)c(O)c(O)c2)[C@@H]1OC(=O)c1cc(O)c(O)c(O)c1)c1cc(O)c(O)c(O)c1 (some centres not stated),-12.5% [at 91.9 µM],
O=C(N/N=C/c1sc(N2CCCCC2)nc1-c1cccs1)c1cccnc1,59.1% [at 91.9 µM],
CC1Cc2ccccc2N1C(=O)CSc1nnc(-c2ccc(S(=O)(=O)N3CCCC3)cc2)n1C (configuration not stated),3.82%,
c1ccc(CSc2nnc(-c3ccco3)c(-c3ccco3)n2)cc1,,50.1 µM (active)
O=C(NC(Cc1ccccc1)C(=O)N1CCCC1C(=O)O)c1ccccc1 (configuration not stated),-0.948%,
COc1cc(C2C(C(=O)c3ccc(C)o3)=C(O)C(=O)N2CCc2ccccc2)ccc1O (configuration not stated),6.79%,
O=C(CCn1nnc2ccccc2c1=O)N[C@@H](Cc1c[nH]c2ccccc12)C(=O)O,6.93%,

# — PubChem BioAssay AID2711 (National Center for Advancing Translational Sciences (NCATS), 2010)
